# Measurements: paper PMC7862700, “An all-to-all approach to the identification of sequence-specific readers for epigenetic DNA modifications on cytosine”
# Key:
# Experiment in all cases: DAPPL (digital affinity profiling via proximity ligation, sequencing); 10 mM Tris-HCl pH 7.5, 50 mM NaCl, 1 mM DTT, 4% glycerol, room temperature, 30 min; GST-TFs on glutathione beads, 16-mer random dsDNA library, 0.1% formaldehyde crosslink after washing; high values mean tight binding
# [1] = target: T1, FLI1 (Homo sapiens, UniProt Q01543 1-452); settings: protein: recombinant; tags: N-terminal GST; dsDNA, one strand shown
# T1 sequence: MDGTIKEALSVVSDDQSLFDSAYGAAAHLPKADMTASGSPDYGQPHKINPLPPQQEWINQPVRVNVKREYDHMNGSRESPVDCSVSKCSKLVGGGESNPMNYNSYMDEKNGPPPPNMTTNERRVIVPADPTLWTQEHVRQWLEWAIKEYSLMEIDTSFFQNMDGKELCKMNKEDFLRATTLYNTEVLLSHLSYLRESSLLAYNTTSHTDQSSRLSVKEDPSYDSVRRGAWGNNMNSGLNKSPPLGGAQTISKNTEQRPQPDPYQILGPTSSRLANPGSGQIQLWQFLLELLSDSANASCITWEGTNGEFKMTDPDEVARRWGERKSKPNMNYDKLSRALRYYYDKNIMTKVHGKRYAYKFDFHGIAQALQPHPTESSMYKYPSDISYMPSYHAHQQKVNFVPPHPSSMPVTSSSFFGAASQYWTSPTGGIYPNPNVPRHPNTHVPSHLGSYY
# In short: (§1)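 Each value of binding signal is a hexamer's read frequency for a factor divided by the same hexamer's frequency in the tag-only sample. Barcoded, bead-captured GST fusions of human transcription factors made in yeast were pooled with that sample and incubated with 200 nmole of a random double-stranded 16-mer DNA library in Tris/NaCl/DTT/glycerol buffer at room temperature for 30 min. Washing, 0.1% formaldehyde crosslinking, proximity ligation, PCR and Illumina NextSeq500 sequencing followed.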
# [2] = target: T2, ELK1 (Homo sapiens, UniProt P19419 1-428); settings: protein: recombinant; tags: N-terminal GST; dsDNA, one strand shown
# T2 sequence: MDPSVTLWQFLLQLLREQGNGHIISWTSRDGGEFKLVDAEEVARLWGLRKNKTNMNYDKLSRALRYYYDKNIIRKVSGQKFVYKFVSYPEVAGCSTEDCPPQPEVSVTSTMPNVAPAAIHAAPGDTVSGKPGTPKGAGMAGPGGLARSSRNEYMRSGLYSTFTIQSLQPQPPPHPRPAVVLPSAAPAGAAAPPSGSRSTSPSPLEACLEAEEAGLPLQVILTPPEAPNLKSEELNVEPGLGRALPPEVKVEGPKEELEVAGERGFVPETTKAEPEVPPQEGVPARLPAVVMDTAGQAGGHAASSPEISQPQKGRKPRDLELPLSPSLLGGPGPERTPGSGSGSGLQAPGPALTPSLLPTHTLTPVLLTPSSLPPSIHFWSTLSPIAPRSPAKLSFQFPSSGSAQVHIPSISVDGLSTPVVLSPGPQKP
# In short: as §1
# [3] = target: T3, GABPA (Homo sapiens, UniProt Q06546 1-454); settings: protein: recombinant; tags: N-terminal GST; dsDNA, one strand shown
# T3 sequence: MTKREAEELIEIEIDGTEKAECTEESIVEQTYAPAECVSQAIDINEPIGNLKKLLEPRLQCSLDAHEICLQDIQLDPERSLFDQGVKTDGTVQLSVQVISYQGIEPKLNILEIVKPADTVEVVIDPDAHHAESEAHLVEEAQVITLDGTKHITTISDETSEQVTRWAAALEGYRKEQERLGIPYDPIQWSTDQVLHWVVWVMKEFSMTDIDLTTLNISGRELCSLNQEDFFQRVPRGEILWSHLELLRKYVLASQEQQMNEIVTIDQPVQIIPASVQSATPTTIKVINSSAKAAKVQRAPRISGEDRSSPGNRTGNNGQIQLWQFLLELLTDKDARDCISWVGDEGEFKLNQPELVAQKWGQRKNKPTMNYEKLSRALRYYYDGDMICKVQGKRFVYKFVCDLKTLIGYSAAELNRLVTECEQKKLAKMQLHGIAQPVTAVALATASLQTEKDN
# In short: as §1
# [4] = target: T4, ERG (Homo sapiens, UniProt P11308 1-479); settings: protein: recombinant; tags: N-terminal GST; dsDNA, one strand shown
# T4 sequence: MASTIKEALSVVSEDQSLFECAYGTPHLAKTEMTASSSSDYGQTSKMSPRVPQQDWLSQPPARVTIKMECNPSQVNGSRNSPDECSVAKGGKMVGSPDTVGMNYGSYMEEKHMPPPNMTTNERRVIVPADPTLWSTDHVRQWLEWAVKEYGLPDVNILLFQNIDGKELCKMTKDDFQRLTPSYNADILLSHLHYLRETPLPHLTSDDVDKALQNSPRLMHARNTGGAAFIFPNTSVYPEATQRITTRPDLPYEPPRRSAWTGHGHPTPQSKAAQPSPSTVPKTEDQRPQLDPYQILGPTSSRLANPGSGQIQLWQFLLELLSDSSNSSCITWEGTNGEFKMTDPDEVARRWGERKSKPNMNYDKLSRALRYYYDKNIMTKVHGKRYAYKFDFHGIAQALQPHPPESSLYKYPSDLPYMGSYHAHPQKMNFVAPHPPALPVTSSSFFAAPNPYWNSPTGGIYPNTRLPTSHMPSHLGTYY
# In short: as §1
# [5] = target: ELF1 (Homo sapiens, UniProt P32519 1-619); settings: protein: recombinant; tags: N-terminal GST; dsDNA, one strand shown
# ELF1, sequence (P32519 whole entry): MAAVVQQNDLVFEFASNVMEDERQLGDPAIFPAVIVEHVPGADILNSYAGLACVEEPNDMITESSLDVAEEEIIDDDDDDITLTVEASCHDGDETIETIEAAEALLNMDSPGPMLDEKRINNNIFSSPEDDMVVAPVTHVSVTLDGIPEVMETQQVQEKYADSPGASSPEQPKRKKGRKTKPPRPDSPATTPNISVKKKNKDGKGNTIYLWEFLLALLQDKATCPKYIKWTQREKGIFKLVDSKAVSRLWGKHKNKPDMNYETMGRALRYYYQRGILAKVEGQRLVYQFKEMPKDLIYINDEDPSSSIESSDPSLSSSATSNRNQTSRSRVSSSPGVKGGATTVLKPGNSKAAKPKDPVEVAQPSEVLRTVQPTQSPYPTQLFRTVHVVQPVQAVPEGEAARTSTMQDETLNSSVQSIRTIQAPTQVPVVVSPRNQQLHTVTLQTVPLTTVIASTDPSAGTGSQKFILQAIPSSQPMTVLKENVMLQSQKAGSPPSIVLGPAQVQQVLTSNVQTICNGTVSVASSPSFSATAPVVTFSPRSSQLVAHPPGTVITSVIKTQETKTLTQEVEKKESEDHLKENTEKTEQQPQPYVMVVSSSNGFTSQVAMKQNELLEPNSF
# In short: as §1
# [6] = target: T5, EHF (Homo sapiens, UniProt Q9NZC4 1-300); settings: protein: recombinant; tags: N-terminal GST; dsDNA, one strand shown
# T5 sequence: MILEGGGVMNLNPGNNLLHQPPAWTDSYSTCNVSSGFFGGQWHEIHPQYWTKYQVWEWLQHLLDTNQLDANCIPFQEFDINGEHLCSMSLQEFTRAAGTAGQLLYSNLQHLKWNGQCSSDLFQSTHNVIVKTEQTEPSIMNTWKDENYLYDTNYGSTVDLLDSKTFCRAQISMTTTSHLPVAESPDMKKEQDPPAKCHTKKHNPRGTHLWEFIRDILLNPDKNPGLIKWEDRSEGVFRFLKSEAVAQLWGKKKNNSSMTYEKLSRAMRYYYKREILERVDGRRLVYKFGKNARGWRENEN
# In short: as §1
# [7] = target: SPI1 (Homo sapiens, UniProt P17947 1-270); settings: protein: recombinant; tags: N-terminal GST; dsDNA, one strand shown
# In short: as §1
# [8] = target: SPIB (Homo sapiens, UniProt Q01892 1-262); settings: protein: recombinant; tags: N-terminal GST; dsDNA, one strand shown
# SPIB, sequence (Q01892 whole entry): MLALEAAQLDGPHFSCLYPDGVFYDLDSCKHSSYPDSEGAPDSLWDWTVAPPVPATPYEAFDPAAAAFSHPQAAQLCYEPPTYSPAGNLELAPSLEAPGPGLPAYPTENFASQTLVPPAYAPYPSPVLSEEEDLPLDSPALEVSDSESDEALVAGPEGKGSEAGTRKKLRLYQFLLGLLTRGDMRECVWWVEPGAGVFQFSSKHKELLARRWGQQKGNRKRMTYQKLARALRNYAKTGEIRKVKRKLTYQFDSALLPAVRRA
# In short: as §1
# [9] = target: T6, ELK3 (Homo sapiens, UniProt P41970 1-407); settings: protein: recombinant; tags: N-terminal GST; dsDNA, one strand shown
# T6 sequence: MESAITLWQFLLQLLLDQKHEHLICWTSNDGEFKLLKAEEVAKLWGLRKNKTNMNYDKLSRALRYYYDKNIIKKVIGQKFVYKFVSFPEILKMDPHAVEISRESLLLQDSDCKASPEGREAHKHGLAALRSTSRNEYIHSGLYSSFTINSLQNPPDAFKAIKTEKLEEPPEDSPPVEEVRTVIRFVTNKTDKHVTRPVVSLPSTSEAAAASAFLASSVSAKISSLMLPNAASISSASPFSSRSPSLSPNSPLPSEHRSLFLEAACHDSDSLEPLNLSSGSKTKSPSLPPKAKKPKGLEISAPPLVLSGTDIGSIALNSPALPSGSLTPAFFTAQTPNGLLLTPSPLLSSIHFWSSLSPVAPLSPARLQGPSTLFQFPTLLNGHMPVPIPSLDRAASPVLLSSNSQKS
# In short: as §1
# [10] = target: T7, FEV (Homo sapiens, UniProt Q99581 1-238); settings: protein: recombinant; tags: N-terminal GST; dsDNA, one strand shown
# T7 sequence: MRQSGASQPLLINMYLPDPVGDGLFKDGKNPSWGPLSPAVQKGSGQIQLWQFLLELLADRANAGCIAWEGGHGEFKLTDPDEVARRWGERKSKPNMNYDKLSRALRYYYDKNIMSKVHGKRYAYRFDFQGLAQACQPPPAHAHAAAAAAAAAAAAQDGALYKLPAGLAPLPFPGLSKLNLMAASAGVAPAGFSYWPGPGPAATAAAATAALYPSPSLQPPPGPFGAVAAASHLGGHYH
# In short: as §1
# [11] = target: ETV5 (Homo sapiens, UniProt P41161 1-510); settings: protein: recombinant; tags: N-terminal GST; dsDNA, one strand shown
# ETV5, sequence (P41161 whole entry): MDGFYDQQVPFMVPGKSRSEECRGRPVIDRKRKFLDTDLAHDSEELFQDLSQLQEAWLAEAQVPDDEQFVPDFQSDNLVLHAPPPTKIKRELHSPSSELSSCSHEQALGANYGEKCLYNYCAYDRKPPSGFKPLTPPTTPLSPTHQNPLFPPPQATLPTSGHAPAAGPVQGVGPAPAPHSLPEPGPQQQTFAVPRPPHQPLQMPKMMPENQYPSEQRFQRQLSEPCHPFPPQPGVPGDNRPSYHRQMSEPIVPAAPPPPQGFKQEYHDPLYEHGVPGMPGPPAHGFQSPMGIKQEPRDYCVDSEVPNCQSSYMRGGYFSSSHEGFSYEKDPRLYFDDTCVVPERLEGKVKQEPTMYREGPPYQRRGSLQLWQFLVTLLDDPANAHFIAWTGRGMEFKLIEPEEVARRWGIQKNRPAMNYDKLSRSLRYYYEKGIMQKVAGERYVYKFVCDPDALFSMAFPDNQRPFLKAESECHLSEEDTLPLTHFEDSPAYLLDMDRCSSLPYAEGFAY
# In short: as §1
# [12] = target: HSF1 (Homo sapiens, UniProt Q00613 1-529); settings: protein: recombinant; tags: N-terminal GST; chain copies: 3; dsDNA, one strand shown
# HSF1, sequence (Q00613 whole entry): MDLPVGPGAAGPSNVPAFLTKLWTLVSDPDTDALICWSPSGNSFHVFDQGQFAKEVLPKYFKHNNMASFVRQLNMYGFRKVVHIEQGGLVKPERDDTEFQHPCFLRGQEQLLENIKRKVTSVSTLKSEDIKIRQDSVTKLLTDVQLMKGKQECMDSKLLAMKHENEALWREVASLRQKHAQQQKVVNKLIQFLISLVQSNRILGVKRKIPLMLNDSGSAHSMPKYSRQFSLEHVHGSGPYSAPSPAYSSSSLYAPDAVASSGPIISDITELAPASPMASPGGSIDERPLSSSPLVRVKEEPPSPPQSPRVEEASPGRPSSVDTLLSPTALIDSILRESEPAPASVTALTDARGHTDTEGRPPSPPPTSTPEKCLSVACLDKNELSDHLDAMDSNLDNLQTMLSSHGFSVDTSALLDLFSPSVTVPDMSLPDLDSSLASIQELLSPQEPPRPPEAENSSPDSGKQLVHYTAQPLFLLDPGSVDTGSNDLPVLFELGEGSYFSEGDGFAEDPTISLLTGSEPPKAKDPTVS
# In short: as §1
# [13] = target: T8, SPIC (Homo sapiens, UniProt Q8N5J4 1-248); settings: protein: recombinant; tags: N-terminal GST; dsDNA, one strand shown
# T8 sequence: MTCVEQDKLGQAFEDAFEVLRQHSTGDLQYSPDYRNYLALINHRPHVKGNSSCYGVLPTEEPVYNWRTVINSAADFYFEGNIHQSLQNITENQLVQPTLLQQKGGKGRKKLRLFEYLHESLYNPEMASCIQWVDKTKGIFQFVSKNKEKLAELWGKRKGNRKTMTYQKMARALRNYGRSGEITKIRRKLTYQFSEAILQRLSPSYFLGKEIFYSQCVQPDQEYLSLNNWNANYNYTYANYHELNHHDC
# In short: as §1
# [14] = target: ELF4 (Homo sapiens, UniProt Q99607 1-663); settings: protein: recombinant; tags: N-terminal GST; dsDNA, one strand shown
# ELF4, sequence (Q99607 whole entry): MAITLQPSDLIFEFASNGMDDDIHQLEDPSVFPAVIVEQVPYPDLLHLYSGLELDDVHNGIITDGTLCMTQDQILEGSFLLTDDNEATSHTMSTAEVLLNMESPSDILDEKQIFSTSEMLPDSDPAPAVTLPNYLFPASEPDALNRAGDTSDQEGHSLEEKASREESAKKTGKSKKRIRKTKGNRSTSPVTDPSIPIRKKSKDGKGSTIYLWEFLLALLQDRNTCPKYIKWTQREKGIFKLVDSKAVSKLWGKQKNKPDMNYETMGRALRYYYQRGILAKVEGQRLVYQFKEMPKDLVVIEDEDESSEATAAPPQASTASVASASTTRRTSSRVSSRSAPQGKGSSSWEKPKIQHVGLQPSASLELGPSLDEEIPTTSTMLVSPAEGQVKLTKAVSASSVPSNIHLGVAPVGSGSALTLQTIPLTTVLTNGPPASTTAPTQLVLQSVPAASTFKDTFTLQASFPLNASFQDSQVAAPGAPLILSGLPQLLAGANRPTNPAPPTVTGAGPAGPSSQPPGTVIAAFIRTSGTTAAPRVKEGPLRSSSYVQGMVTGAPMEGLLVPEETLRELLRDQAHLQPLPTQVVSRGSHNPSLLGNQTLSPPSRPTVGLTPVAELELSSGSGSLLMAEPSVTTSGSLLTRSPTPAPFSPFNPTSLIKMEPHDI
# In short: as §1
# [15] = target: T9, ELK4 (Homo sapiens, UniProt P28324-2 1-405); settings: protein: recombinant; tags: N-terminal GST; dsDNA, one strand shown
# T9 sequence: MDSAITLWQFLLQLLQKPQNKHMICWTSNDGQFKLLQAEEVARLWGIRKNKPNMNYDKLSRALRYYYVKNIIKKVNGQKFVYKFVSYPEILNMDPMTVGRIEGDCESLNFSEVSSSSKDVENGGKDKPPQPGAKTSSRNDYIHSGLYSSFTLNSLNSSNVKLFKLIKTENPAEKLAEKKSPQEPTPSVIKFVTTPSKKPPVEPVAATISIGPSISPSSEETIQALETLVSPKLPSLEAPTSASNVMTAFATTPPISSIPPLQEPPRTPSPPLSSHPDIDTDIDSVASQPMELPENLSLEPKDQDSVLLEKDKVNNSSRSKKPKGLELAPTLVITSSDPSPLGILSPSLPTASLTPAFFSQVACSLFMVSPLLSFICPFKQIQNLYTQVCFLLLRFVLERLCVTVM
# In short: as §1
# [16] = target: T10, ETV2 (Homo sapiens, UniProt O00321 1-342); settings: protein: recombinant; tags: N-terminal GST; dsDNA, one strand shown
# T10 sequence: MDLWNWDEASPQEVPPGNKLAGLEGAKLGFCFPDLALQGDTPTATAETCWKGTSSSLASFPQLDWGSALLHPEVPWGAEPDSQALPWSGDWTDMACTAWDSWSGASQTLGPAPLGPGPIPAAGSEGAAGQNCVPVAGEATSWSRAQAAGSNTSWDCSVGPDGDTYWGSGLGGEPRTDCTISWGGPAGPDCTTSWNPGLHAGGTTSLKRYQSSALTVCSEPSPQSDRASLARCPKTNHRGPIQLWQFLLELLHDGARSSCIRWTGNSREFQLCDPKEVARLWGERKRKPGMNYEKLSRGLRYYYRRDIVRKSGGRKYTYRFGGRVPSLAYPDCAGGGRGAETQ
# In short: as §1
# [17] = target: T11, ELF3 (Homo sapiens, UniProt P78545 1-371); settings: protein: recombinant; tags: N-terminal GST; dsDNA, one strand shown
# T11 sequence: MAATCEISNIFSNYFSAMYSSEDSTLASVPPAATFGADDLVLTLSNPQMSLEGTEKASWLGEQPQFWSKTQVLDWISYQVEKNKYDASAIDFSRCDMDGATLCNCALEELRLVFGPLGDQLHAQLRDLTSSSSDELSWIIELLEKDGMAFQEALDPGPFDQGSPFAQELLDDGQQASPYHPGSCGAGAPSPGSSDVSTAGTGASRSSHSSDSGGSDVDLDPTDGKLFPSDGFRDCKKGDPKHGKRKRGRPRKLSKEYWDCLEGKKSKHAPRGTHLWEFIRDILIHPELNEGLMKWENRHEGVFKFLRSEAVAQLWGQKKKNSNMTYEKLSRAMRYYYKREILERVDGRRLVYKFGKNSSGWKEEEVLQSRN
# In short: as §1
# [18] = target: CRX (Homo sapiens, UniProt O43186 1-299); settings: protein: recombinant; tags: N-terminal GST; dsDNA, one strand shown
# CRX, sequence (O43186 whole entry): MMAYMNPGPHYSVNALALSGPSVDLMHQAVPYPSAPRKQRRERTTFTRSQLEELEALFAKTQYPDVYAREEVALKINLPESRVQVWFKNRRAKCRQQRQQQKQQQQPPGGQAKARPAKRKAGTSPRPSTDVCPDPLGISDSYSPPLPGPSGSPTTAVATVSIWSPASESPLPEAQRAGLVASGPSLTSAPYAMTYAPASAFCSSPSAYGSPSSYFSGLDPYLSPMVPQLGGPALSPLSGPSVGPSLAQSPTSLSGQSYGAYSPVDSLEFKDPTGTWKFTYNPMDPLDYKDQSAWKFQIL
# In short: as §1
# [19] = target: ETV1 (Homo sapiens, UniProt P50549 1-477); settings: protein: recombinant; tags: N-terminal GST; dsDNA, one strand shown
# ETV1, sequence (P50549 whole entry): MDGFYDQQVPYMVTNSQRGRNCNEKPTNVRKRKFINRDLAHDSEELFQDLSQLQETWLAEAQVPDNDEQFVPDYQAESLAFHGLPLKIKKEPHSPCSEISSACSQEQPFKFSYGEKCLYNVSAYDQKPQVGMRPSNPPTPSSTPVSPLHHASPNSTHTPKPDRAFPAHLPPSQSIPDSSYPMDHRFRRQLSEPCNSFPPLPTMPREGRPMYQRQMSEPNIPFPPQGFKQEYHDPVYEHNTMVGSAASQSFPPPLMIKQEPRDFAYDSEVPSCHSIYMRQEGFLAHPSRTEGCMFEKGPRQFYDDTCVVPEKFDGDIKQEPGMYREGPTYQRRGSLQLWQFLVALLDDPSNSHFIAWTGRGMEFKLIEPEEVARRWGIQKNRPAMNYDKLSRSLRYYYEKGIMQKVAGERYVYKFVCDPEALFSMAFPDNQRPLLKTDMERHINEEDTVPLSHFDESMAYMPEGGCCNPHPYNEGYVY
# In short: as §1
sequence,measurement,setting,value
CTCCCT,binding signal,[1],"1.61 fold enrichment (6-mer frequency, TF over GST control)"
same,binding signal,[2],"1.43 fold enrichment (6-mer frequency, TF over GST control)"
same,binding signal,[3],"1.54 fold enrichment (6-mer frequency, TF over GST control)"
same,binding signal,[4],"1.62 fold enrichment (6-mer frequency, TF over GST control)"
same,binding signal,[5],"1.68 fold enrichment (6-mer frequency, TF over GST control)"
same,binding signal,[6],"1.52 fold enrichment (6-mer frequency, TF over GST control)"
same,binding signal,[7],"1.49 fold enrichment (6-mer frequency, TF over GST control)"
same,binding signal,[8],"1.66 fold enrichment (6-mer frequency, TF over GST control)"
same,binding signal,[9],"1.5 fold enrichment (6-mer frequency, TF over GST control)"
same,binding signal,[10],"1.44 fold enrichment (6-mer frequency, TF over GST control)"
same,binding signal,[11],"1.73 fold enrichment (6-mer frequency, TF over GST control)"
same,binding signal,[12],"1.32 fold enrichment (6-mer frequency, TF over GST control)"
same,binding signal,[13],"1.38 fold enrichment (6-mer frequency, TF over GST control)"
same,binding signal,[14],"1.59 fold enrichment (6-mer frequency, TF over GST control)"
same,binding signal,[15],"1.41 fold enrichment (6-mer frequency, TF over GST control)"
same,binding signal,[16],"1.51 fold enrichment (6-mer frequency, TF over GST control)"
same,binding signal,[17],"1.48 fold enrichment (6-mer frequency, TF over GST control)"
same,binding signal,[18],"1.36 fold enrichment (6-mer frequency, TF over GST control)"
same,binding signal,[19],"1.44 fold enrichment (6-mer frequency, TF over GST control)"
